Screening results as filed in PubChem BioAssay.
A selection: hits, their analogues and other compounds. The true share with any hit is near 19%.
DT40 TDP1 CPT = qHTS for Inhibitors of human tyrosyl-DNA phosphodiesterase 1 (TDP1): qHTS in cells in presence of CPT; chicken DT40 Tdp1-/-;hTDP1 cells + 20 nM CPT, ATP luminescence, 48 h; Potency, µM (titrated, usually from 46.2 µM), for inactives: at the highest dose activity change, negative = growth inhibition, most hits filed as inhibitors; 420,000 tested, 12% active; further: potency means the concentration at half of the fitted maximal effect; on the % scale 0 is the no-effect control and ±100 the full control effect; nearly all actives have a fitted effect of over 55% in size
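Chicken DT40 Tdp1-/- cells stably complemented with human TDP1 were seeded at 400 cells/well in medium containing 20 nM camptothecin, exposed to pin-transferred compounds, and grown at 37 °C for at least 48 hr. Viability was read as ATP luminescence.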
TDP1 cell noCPT = qHTS for Inhibitors of human tyrosyl-DNA phosphodiesterase 1 (TDP1): qHTS in cells in absence of CPT | AID 686978, 2013 | DT40 Tdp1-/- hTDP1 cells, no CPT, ATP luminescence, 48 h | 420,000 tested, 15% active | Potency, µM (series often up to 46.2 µM), for the others: at the top dose activity change, negative = growth inhibition, actives largely listed as inhibitors; further: potency means the concentration at half of the fitted maximal effect; on the % scale 0 is the no-effect control and ±100 the full control effect; nearly all actives have a fitted effect of over 55% in size
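Cells were dispensed at 400 per well, compounds added by pin tool, plates incubated ≥48 hr at 37 °C, then CellTiter-Glo added for 30 min at room temperature before luminescence reading. Line: DT40 Tdp1-/- complemented with hTDP1; camptothecin omitted.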
TGFb inhibitor = qHTS for Inhibitors of TGF-b; HepG2 CAGA-GFP TGF-b/SMAD3 reporter, GFP fluorescence, 18 h; TGF-beta stimulated, 500 pg/mL final; Potency, µM (highest dose often 46.1 µM), for the others: at the highest dose activity, negative = inhibition, usual class: inhibitors; 410,000 tested, 1.2% active; AID 588855, 2011; further: potency means the concentration at half of the fitted maximal effect; on the % scale 0 is the no-effect control and ±100 the full control effect; nearly all actives have a fitted effect of over 65% in size
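GFP signal (ex488/em500-530) from TGF-beta-stimulated HEPG2 CAGA-GFP cells, 500 pg/mL final, 18 h at 37 degrees C in DMEM plus 1% FBS, normalized to unstimulated and DMSO-stimulated controls.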
IL-1B inflam inh = qHTS for Inhibitors of Inflammasome Signaling: IL-1-beta AlphaLISA Primary Screen; 360,000 tested, 4.7% active; activity change, % at 57.5 µM; THP-1 LPS/ATP IL-1B secretion, AlphaLISA, 16 h; active compounds read low; AID 743279, 2014; in the data active means activity change below about -50%; inconclusive means mostly about -30% to -49%; further: on the % scale 0 is the no-effect control and ±100 the full control effect
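Secreted IL-1B measured by AlphaLISA bead assay after 16 h compound exposure of THP-1 cells; compounds (final up to 57.5 uM) added 1 h before LPS (250 ng/mL) and ATP (1.25 mM) stimulation; lower signal means less secretion.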
TDP1 block = qHTS Assay for Inhibitors of Tyrosyl-DNA Phosphodiesterase (TDP1); Tyrosyl-DNA phosphodiesterase 1 (Homo sapiens), Q9NUW8; recombinant TDP1, AlphaScreen DNA substrate cleavage; Potency, µM (highest dose often 130 µM), without a hit: top-dose activity change, negative = inhibition, most hits filed as inhibitors; 350,000 tested, 0.28% active; further: potency means the concentration at half of the fitted maximal effect; on the % scale 0 is the no-effect control and ±100 the full control effect; nearly all actives have a fitted effect of over 40% in size
Target sequence (Q9NUW8 whole entry, looked up): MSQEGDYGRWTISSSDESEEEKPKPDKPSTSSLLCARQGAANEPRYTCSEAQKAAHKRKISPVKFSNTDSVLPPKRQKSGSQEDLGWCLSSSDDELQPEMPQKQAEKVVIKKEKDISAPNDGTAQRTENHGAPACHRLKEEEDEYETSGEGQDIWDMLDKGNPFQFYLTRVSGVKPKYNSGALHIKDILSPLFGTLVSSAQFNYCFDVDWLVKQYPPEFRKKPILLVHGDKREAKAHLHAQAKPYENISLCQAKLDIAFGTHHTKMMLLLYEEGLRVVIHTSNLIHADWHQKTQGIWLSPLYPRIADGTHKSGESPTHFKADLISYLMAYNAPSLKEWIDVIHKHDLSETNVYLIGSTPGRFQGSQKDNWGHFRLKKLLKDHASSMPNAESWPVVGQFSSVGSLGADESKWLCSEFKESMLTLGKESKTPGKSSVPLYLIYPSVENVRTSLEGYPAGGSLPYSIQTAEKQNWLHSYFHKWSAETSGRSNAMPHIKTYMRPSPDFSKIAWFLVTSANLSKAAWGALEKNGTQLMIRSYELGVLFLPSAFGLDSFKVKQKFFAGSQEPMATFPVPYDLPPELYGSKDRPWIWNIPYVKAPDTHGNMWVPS
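AlphaScreen read-out: signal falls as enzyme removes the 3' tyrosine-FITC from a 5'-biotinylated DNA oligo (15 nM, 5 min, RT). Enzyme was E. coli-made recombinant Tdp1 at 1 nM, exposed to compound for 15 min beforehand; beads 10 ug/ml, 10 min.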
HepG2 tox = qHTS for Inhibitors of TGF-b: Cytotox Counterscreen; HepG2 CAGA-GFP viability, ATP luminescence, 18 h; Potency, µM (series often up to 46.1 µM), for inactives: at the top dose activity change, negative = cytotoxicity, hits mostly cytotoxic; 410,000 tested, 0.76% active; AID 588856, 2011; further: potency means the concentration at half of the fitted maximal effect
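HepG2 CAGA-GFP cells (1000/well, DMEM with 1% FBS) received compound, then TGF-beta at 500 pg/mL final, and were incubated 18 hours at 37 degrees C. Viability was read by CellTiter-Glo luminescence. Media-only wells were set as complete cell-killing and DMSO as no toxicity.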
Starred values were filed as active, the others as inactive; i = inactive; ? = inconclusive; / = no result shown; [ ] = remark or other dose. Unless noted, the call rests on the fitted dose curve; in most records, active means well fitted curve in the direction sought with a large enough effect; inconclusive means small, poorly fitted or top-dose-only effect, or another doubt; inactive means no such curve, though single readings can be large; an effect the other way counts as inactive or inconclusive.

SMILES	DT40 TDP1 CPT	TDP1 cell noCPT	TGFb inhibitor	IL-1B inflam inh	TDP1 block	HepG2 tox
CCOC(=O)C(CC)Sc1nc2c(c(=O)[nH]c(=O)n2C)n1C/C=C(/C)Cl (configuration not stated)	7.3µM*	13µM*	-11%	0	2%	-27%
CC(C)C1N=C2c3ccccc3N=C(SCC(=O)NCc3ccc(Cl)cc3)N2C1=O (configuration not stated)	?	?	0%	/	1%	-20%
O=c1ccc2ccc(OCc3ccccc3)cc2o1	-8%	-15%	3%	7	/	-1%
O=C(Nc1cnn(Cc2ccc(Cl)cc2)c1)c1cccs1	12µM*	8.2µM*	-6%	-27	/	-22%
CCN1CCCC1Cn1c(-c2ccccc2)nc2c(N(CCOC)CCOC)nc(C)nc21 (configuration not stated)	/	/	/	/	3%	/
O=c1c2ccccc2nc2c3ccccc3c3nncn3n12	7.3µM*	5.2µM*	4%	-8	4%	-8%
CCOc1ccc(CNC(=O)Cn2ccc3cc(S(=O)(=O)N4CCCCCC4)ccc32)cc1	16µM*	26µM*	-8%	?	5%	-3%
O=C(Cc1cccc2ccccc12)Nc1ccccc1	23µM*	?	15%	-7	/	-17%
COc1ccc(Cl)cc1S(=O)(=O)N1CCN(C(=O)c2n[nH]c(=O)c3ccccc23)CC1	18µM*	16µM*	?	29	1%	-28%
CCc1ccccc1N1CC(c2nc3ccccc3n2CCOc2ccc(Cl)c(C)c2)CC1=O (configuration not stated)	10µM*	21µM*	11µM*	/	0%	10µM*
CC(C)Oc1cc(F)ccc1-c1cc(C(=O)Nc2ccccc2)[nH]n1	?	23µM*	62%	-3	/	-7%
CC(C)OC(=O)c1cccnc1N1CCN(c2cccc(Cl)c2)CC1	?	16µM*	-20%	19	-3%	-19%
CCc1ccc(S(=O)(=O)c2cn(Cc3ccccc3)c3cc(F)c(F)cc3c2=O)cc1	?	?	7%	/	1%	-3%
CCc1ccc(CN2C(=O)c3ccccc3C2C(=O)NC2CCCCCC2)cc1 (configuration not stated)	0%	-25%	12%	/	4%	5%
CCOCCCNC(=O)CNC(=S)N(Cc1ccc(C)cc1)Cc1ccco1	?	0%	-4%	29	2%	11%
COc1ccc(CNC(=O)c2ccc(-c3nc(CSc4ccccc4)c(C)o3)cc2)cc1OC	-20%	-20%	1%	/	-3%	-15%
O=C(Nc1ccc(O)cc1)c1ccc(C(=O)c2ccccc2)o1	25µM*	20µM*	10%	-17	7%	-25%
CC(=O)NC(C)(c1ccccc1)c1nc(-c2cnc3ccccc3c2)cs1 (configuration not stated)	?	15µM*	-1%	-6	/	-8%
O=C(Nc1ccon1)c1ccc(Cl)c(S(=O)(=O)N2CCCCC2)c1	?	23µM*	-8%	i	5%	-3%
Clc1cccc(N/N=C/c2ccncc2)c1	-24%	?	-20%	-53*	8%	-23%
O=C(Nn1c(C2CCCCC2)nc2ccccc2c1=O)c1ccc(Cl)c([N+](=O)[O-])c1	?	?	?	-224*	6%	-24%
Cc1ccc(S(=O)(=O)N(C)C[C@@H]2Oc3ncc(C#CCC(C)C)cc3C(=O)N([C@H](C)CO)C[C@H]2C)cc1	?	16µM*	?	-10	/	-12%
C[C@@H]1O[C@H]2C3=C(C(=O)[C@H]4O[C@@H]4[C@H]3O)[C@@H]1[C@@H]1[C@@H](C)OC=C3[C@H](O)[C@H]4O[C@@H]4/C(=N\OCc4ccccc4)[C@]312	/	/	/	/	8%[21 µM]	/
Cn1c(=O)cc(NCCc2ccccc2)[nH]c1=O	7.3µM*	10µM*	-5%	28	4%	0%
CC(=O)Cc1nsc(NC(=O)c2ccco2)n1	-16%	?	-4%	-5	2%	-7%
SMILES	DT40 TDP1 CPT	TDP1 cell noCPT	TGFb inhibitor	IL-1B inflam inh	TDP1 block	HepG2 tox
C=CCn1c(=O)c2ccccc2n2c(Sc3nnnn3-c3ccccc3)nnc12	?	?	-15%	-12	-2%	-20%
CCc1nn2c(=O)cc(COC(=O)c3cccc(NC(=O)c4ccccc4C)c3)nc2s1	21µM*	15µM*	19%	/	1%	4%
CC(=O)N(C)c1ccc(N=Nc2ccc3ncccc3c2)cc1	?	15µM*	-1%	?	/	-18%
Cc1ccc(-c2nc(CS(=O)CC(=O)NCCN3CCCCCC3)c(C)o2)cc1 (configuration not stated)	-25%	?	13µM*	-14	1%	-65%
COc1cccc(CNC2CCCc3ccccc32)c1OC (configuration not stated)	-16%	?	4%	-3	-11%	-8%
Cc1ccc(NC(=O)C2=CC(c3ccc(C)cc3)=NS(=O)(=O)N2C)cc1	?	?	-14%	19	/	-26%
COc1cccc(Cn2ccn(-c3ccc(F)cc3)c(=O)c2=O)c1	-4%	1%	-3%	/	-1%	-5%
Cc1cccc(N2CCN(C(=O)c3ccc(CS(=O)Cc4cccc(Cl)c4)o3)CC2)c1C (configuration not stated)	?	?	?	-4	5%	-40%
O=C1OCCC1N(C(=O)C1CC1)c1cccc(Cl)c1 (configuration not stated)	/	/	/	/	-5%	/
CN(C)c1ccc(C(=N)Cc2ccc3ccccc3n2)cc1	21µM*	?	3%	29	/	-39%
O=S(=O)(NCC(c1ccc2c(c1)OCO2)N1CCOCC1)c1ccc(Br)cc1 (configuration not stated)	16µM*	21µM*	3%	-17	0%	-1%
O=C(CNC(=O)c1ccncc1)N/N=C/c1ccc(O)cc1O	?	18µM*	-6%	6	-3%	-7%
Cc1ccc(C(=O)NCCn2ccc3ccccc32)cc1[N+](=O)[O-]	13µM*	8.2µM*	1%	?	-1%	-24%
O=C(Cn1ncc2c([nH]c3ccccc32)c1=O)Nc1cc(F)ccc1F	4%	-17%	-15%	/	4%	-42%
CCCOc1ccc(C2C(=O)N(C3CCCCC3)CC(=O)N2CCC2=CCCCC2)cc1OC (configuration not stated)	-16%	-27%	6%	/	13%	0%
